Test [1] concerns the target Estrogen receptor beta (Homo sapiens) (UniProt Q92731). Kind of test: qHTS assay to identify small molecule antagonists of the estrogen receptor beta (ER-beta) signaling pathway (AID 1259378; active means well fitted inhibition curve with a large enough effect in the signal ratio in the repeat runs, not every such curve was filed as active; the % refers to the signal ratio; further: potency means the concentration at half of the fitted maximal effect). In short, it runs like this:
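Antagonist mode: compounds added to beta-lactamase reporter HEK293T ER-beta-UAS cells stimulated with E2 (1nM final), 16 hr at 37C. LiveBLAzer B/G FRET substrate, 2 hours room temperature, fluorescence read-out.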
(In general: In qHTS, concentration-response curves come from the screen itself.)

Test [2] in a line: qHTS assay to identify small molecule agonists of the androgen receptor (AR) signaling pathway in the presence of an antagonist - cell viability counter screen (AID 1259379). Further: nearly all actives have a fitted effect of over 25% in size. Further: potency means the concentration at half of the fitted maximal effect. In short, it runs like this:
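In MDA-kb2 cells (human breast carcinoma, MMTV-luciferase), compounds at 15 concentrations plus 3.0uM nilutamide; 16 hr, 37C, 0% CO2; CellTiter-Fluor fluorescence read for viability.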

Test [3] in a line: qHTS assay to identify small molecule agonists of the estrogen receptor beta (ER-beta) signaling pathway - cell viability counter screen (AID 1259380). Further: nearly all actives have a fitted effect of over 30% in size. Further: potency means the concentration at half of the fitted maximal effect. In short, it runs like this:
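Viability of ER-beta-UAS-bla HEK293T cells was determined by CellTiter-Glo luminescence following 16 hr treatment with test compounds at 37C.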

A short description of test [4]: qHTS assay to identify small molecule antagonists of the estrogen receptor beta (ER-beta) signaling pathway - cell viability counter screen (AID 1259382).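 Further: HEK293T cells carrying ER-beta-UAS-bla reporter stimulated with estradiol; series mostly up to about 92 µM; nearly all actives have a fitted effect of over 55% in size.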 The method in brief:
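Tox21 10K library tested in qHTS format on ER-beta-bla HEK293T cells stimulated with 1nM E2; 16 hr treatment at 37C. Same-well CellTiter-Glo luminescence served as the cell viability measure.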

The nature of test [5]: qHTS assay to identify small molecule agonists or antagonists of the thyroid stimulating hormone receptor (TSHR) signaling pathway - wild type cell line counter screen (AID 1259384; calls by dose curve). The method in brief:
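Counter screen in untransfected Hek293: compounds (15-point titration, triplicate) plus phosphodiesterase inhibitor Ro20-1724 added after 18 h plating; 30 min RT. Intracellular cAMP via competitive d2/cryptate immunoassay, 1 h incubation.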

Test [6] addresses Thyrotropin receptor (Homo sapiens) (UniProt P16473). Kind of test: qHTS assay to identify small molecule antagonists of the thyroid stimulating hormone receptor (TSHR) signaling pathway (AID 1259385; calls by dose curve; further: nearly all actives have a fitted effect of over 20% in size). In short, it runs like this:
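Antagonist mode: compound-treated TSHR-expressing HEK293 cells were stimulated with 1.5 ng/mL TSH (final) in presence of Ro20-1724 for 30 min at RT. HTRF cAMP detection after 1 h; each compound tested at 15 concentrations, triplicate.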

A short description of test [7]: qHTS assay to identify small molecule agonists of the estrogen receptor alpha (ER-alpha) signaling pathway in the presence of an antagonist - cell viability counter screen (AID 1259386).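 Further: cells exposed to compounds for 22 h at 37 °C before the viability read; nearly all actives have a fitted effect of over 30% in size.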 Further: potency means the concentration at half of the fitted maximal effect. The method in brief:
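Fluorescent CellTiter-Fluor viability signal from VM7Luc4E2 cells, with the reagent added during the final hour of a 22hr compound exposure at 37C in the presence of 10.0nM ICI-182,780.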

The target in test [8] is Progesterone receptor (Homo sapiens) (UniProt P06401). Put plainly: qHTS assay to identify small molecule agonists of the progesterone receptor (PR) signaling pathway (AID 1346784; calls by dose curve; further: nearly all actives have a fitted effect of over 30% in size). The method in brief: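 Agonist qHTS: compounds pinned onto 3,000 PR-UAS-bla HEK 293T cells per well in charcoal-stripped serum medium, 16hr at 37C, then beta-lactamase activity measured by LiveBLAzer FRET fluorescence after 2 hours at room temperature.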
Chain of Progesterone receptor (Homo sapiens) (P06401 whole entry, looked up): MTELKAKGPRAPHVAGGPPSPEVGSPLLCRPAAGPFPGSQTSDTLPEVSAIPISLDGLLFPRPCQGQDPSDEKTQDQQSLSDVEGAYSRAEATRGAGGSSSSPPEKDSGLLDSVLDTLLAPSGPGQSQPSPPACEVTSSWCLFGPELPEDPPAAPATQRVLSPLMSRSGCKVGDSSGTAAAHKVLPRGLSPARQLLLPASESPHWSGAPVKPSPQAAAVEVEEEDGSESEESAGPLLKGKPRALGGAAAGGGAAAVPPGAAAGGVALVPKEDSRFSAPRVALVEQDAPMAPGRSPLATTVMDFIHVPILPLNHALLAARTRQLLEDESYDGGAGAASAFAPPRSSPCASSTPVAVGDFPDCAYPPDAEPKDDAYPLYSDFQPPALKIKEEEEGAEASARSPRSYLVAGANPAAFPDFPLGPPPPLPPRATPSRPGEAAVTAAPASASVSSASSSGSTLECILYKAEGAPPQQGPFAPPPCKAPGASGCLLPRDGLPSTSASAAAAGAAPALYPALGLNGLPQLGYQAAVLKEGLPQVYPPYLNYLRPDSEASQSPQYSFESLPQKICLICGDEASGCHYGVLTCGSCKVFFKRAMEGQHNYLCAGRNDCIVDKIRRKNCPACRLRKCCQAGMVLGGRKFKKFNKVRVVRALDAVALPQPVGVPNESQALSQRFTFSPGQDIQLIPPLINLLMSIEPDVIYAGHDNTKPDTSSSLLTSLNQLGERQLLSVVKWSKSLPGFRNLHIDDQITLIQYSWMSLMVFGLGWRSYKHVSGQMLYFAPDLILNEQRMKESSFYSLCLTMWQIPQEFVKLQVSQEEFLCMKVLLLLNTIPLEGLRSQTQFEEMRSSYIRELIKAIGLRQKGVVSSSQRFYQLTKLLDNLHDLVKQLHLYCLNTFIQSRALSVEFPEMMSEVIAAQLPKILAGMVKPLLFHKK

Test [9] in a line: qHTS assay to identify small molecule antagonists of the progesterone receptor (PR) signaling pathway - cell viability counter screen (AID 1346798). Further: series mostly up to about 92 µM; nearly all actives have a fitted effect of over 50% in size. The method in brief:
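Cytotoxicity read as CellTiter-Glo luminescence (30 min, room temperature) in the same wells as the beta-lactamase readout. HEK293T PR-UAS-bla cells in charcoal-stripped 2% FBS received compound and R5020, then 16 h at 37C, 5% CO2.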

A short description of test [10]: qHTS assay to identify small molecule agonists of the progesterone receptor (PR) signaling pathway - cell viability counter screen (AID 1346799; calls by dose curve; further: nearly all actives have a fitted effect of over 45% in size). In short, it runs like this:
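Cytotoxicity measured by CellTiter-Glo luminescence (30 min, RT) in the same wells as the PR beta-lactamase agonist read. Those HEK293T cells had 16 h compound treatment at 37 C in 2% charcoal-stripped FBS medium.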

Test [11] in a line: qHTS assay to identify small molecule agonists of the TGF-beta/Smad signaling pathway - cell viability counter screen (AID 1346829). Further: top concentration of the series differs between compounds; nearly all actives have a fitted effect of over 45% in size. In short, it runs like this: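 Luminescence from CellTiter-Glo, read after a 30 min room-temperature incubation, gives cell viability of SBE-bla HEK 293T cells treated 5 hr with compounds at 37 C.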
The nature of test [12]: qHTS assay to identify small molecule agonists of the TGF-beta/Smad signaling pathway (AID 1346859; active means well fitted activation curve with a large enough effect in the signal ratio in the repeat runs, not every such curve was filed as active; the % refers to the signal ratio; further: series mostly up to about 77 µM). The method in brief:
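Fluorescence (ex 405 nm; em 460 and 530 nm) was read 2 h after LiveBLAzer FRET substrate at RT. The preceding compound treatment of overnight-plated SBE-bla HEK293T cells lasted 5 h at 37 C.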

The target of test [13] is Thyrotropin-releasing hormone receptor (Homo sapiens) (UniProt P34981). Put plainly: qHTS assay to identify small molecule agonists of the thyrotropin-releasing hormone receptor (TRHR) signaling pathway (AID 1346891; calls by dose curve; further: series mostly up to about 58 µM). In short, it runs like this: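 Agonist-mode intracellular calcium readout: kinetic fluorescence over 3 min at 1 s intervals after compound addition to TRHR-HEK293 cells (18 h seeded, 2 h dye-loaded at 37 C). Fifteen concentrations, triplicates.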
Chain of Thyrotropin-releasing hormone receptor (Homo sapiens) (P34981 whole entry, looked up): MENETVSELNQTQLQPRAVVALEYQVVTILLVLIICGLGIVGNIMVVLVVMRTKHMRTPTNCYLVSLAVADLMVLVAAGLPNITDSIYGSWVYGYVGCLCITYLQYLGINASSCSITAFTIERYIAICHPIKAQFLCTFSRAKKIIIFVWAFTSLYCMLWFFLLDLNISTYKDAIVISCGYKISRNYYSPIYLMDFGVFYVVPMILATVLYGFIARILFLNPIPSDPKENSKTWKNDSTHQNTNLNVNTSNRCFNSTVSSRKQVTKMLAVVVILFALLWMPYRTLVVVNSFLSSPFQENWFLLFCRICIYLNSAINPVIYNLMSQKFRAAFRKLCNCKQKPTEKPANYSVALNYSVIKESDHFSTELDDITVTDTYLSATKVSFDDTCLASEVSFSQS

A short description of test [14]: Human pregnane X receptor (PXR) small molecule agonists, qHTS cell viability counter screen (AID 1346977). Further: nearly all actives have a fitted effect of over 50% in size. Further: potency means the concentration at half of the fitted maximal effect. The method in brief:
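Same-well viability read: CellTiter-Fluor added after 23 hr compound exposure, fluorescence measured 1 hr later. Cells were PXR-Luc HepG2 seeded at 2,000/well in 5% charcoal-stripped FBS medium, rested 5 hr before dosing at 37 C.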

Test [15] has as its target Androgen receptor (Homo sapiens) (UniProt P10275). Put plainly: qHTS assay to identify small molecule agonists of the androgen receptor (AR) signaling pathway in the presence of an antagonist (AID 1259381; calls by dose curve; further: nearly all actives have a fitted effect of over 15% in size). The method in brief: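 Here, 15-concentration compound series were pin-transferred onto MDA-kb2 MMTV-luciferase cells already dosed with nilutamide (3.0uM final). After 16hr at 37C, ONE-Glo was added and luminescence read 30min later at room temperature.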

Test [16] in a line: qHTS assay to identify small molecule antagonists of the TGF-beta/Smad signaling pathway - cell viability counter screen (AID 1346824). Further: nearly all actives have a fitted effect of over 50% in size. The method in brief: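 Cytotoxicity counter-screen run in the same wells as the beta-lactamase Smad reporter read: CellTiter-Glo luminescence after 30 min at room temperature. HEK 293T SBE-bla cells had 5 hr compound exposure at 37 C with TGF-beta1 (0.25 ng/mL stock).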

The target of test [17] is Estrogen receptor (Homo sapiens) (UniProt P03372). Put plainly: qHTS assay to identify small molecule agonists of the estrogen receptor alpha (ER-alpha) signaling pathway in the presence of an antagonist (AID 1259383; calls by dose curve; further: top concentration of the series differs between compounds; nearly all actives have a fitted effect of over 15% in size). In short, it runs like this:
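In VM7Luc4E2 cells, 4,000 per well, compounds at 15 concentrations were co-incubated 22hr at 37C with 10.0nM final ICI-182,780. Luminescence from the stably transfected 4×ERE-luciferase reporter was recorded 30min after ONE-Glo addition.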

In test [18] the target is Progesterone receptor (Homo sapiens) (UniProt P06401). Put plainly: qHTS assay to identify small molecule antagonists of the progesterone receptor (PR) signaling pathway (AID 1346795; active means well fitted inhibition curve with a large enough effect in the signal ratio in the repeat runs, not every such curve was filed as active; the % refers to the signal ratio). The method in brief: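 Antagonist mode with agonist R5020 at 1 nM final and 16 hr incubation at 37C. Reporter was beta-lactamase driven by UAS in HEK293T (PR-UAS-bla), 2% charcoal-stripped serum; signal from LiveBLAzer FRET substrate, 2 hr at room temperature.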

In test [19] the target is Thyrotropin-releasing hormone receptor (Homo sapiens) (UniProt P34981). Kind of test: qHTS assay to identify small molecule antagonists of the thyrotropin-releasing hormone receptor (TRHR) signaling pathway (AID 1346877; active means well fitted inhibition curve with a large enough effect in the repeat runs, not every such curve was filed as active; further: series mostly up to about 51 µM). The method in brief:
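In this cell-based calcium flux format, HEK293 cells expressing TRHR received test compound for 5 min before the agonist TRH (1 nM final). Dye loading lasted 2 h at 37 °C.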

Molecules are shown by their SMILES. Results filed as inconclusive are left out. Active and inactive are the calls of the source. Unless noted, the call rests on the fitted dose curve; in most records, active means well fitted curve in the direction sought with a large enough effect in the repeat runs; inconclusive means weak or mixed curves; inactive means no such curve, though single readings can be large; an effect the other way counts as inactive or inconclusive.

Chain of Estrogen receptor beta (Homo sapiens) (Q92731 whole entry, looked up): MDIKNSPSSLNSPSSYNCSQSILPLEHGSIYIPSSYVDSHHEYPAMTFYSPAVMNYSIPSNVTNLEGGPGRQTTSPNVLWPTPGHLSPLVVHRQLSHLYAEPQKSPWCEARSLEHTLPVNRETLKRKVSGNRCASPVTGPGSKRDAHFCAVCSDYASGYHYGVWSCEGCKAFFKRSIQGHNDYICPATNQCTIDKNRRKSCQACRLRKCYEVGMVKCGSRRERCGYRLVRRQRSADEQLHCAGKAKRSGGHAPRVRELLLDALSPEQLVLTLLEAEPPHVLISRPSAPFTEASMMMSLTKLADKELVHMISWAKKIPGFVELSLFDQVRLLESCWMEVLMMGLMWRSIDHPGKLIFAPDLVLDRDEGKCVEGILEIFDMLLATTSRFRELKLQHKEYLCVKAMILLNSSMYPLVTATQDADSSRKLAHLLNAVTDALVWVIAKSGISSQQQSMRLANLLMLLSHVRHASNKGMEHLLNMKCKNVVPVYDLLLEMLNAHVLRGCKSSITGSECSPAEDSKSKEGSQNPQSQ
Chain of Estrogen receptor (Homo sapiens) (P03372 whole entry, looked up): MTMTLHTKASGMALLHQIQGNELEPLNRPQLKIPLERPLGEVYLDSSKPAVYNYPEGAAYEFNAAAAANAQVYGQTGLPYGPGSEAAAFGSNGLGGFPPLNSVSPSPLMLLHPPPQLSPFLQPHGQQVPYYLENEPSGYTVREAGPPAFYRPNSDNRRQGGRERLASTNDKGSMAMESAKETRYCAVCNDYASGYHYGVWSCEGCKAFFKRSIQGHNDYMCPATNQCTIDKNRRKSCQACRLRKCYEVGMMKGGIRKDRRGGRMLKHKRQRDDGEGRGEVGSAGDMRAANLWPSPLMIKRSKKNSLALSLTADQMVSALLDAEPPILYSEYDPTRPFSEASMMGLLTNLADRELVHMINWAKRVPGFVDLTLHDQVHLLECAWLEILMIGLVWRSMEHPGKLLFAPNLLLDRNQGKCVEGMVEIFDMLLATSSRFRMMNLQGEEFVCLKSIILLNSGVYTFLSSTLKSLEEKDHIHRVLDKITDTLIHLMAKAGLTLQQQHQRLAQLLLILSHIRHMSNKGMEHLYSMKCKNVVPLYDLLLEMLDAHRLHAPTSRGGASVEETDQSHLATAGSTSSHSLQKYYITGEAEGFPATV
Chain of Androgen receptor (Homo sapiens) (P10275 whole entry, looked up): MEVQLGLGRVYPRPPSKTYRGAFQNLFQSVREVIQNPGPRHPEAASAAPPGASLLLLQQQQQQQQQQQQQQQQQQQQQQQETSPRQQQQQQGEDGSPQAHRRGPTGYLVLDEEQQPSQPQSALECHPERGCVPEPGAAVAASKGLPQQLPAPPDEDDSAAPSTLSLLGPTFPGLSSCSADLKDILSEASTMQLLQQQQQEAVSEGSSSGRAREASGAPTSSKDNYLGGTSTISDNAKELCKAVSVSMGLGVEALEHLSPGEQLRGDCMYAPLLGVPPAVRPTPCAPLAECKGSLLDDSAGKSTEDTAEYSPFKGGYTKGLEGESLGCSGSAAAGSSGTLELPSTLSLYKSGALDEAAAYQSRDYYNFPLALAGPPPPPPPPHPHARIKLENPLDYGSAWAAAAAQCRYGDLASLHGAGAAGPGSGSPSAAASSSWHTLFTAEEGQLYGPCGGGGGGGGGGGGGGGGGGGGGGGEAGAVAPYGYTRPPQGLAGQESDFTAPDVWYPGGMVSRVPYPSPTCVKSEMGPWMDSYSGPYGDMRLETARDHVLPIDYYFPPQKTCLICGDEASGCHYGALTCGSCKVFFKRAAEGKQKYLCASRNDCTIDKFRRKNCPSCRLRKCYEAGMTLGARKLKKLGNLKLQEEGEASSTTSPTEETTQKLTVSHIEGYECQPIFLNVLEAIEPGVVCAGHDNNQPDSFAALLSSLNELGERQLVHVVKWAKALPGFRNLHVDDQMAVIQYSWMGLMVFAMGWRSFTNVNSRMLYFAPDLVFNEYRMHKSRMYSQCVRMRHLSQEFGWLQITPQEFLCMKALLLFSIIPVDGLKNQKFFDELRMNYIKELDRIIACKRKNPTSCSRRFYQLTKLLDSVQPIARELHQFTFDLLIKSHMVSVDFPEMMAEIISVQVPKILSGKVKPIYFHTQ
Chain of Thyrotropin receptor (Homo sapiens) (P16473 whole entry, looked up): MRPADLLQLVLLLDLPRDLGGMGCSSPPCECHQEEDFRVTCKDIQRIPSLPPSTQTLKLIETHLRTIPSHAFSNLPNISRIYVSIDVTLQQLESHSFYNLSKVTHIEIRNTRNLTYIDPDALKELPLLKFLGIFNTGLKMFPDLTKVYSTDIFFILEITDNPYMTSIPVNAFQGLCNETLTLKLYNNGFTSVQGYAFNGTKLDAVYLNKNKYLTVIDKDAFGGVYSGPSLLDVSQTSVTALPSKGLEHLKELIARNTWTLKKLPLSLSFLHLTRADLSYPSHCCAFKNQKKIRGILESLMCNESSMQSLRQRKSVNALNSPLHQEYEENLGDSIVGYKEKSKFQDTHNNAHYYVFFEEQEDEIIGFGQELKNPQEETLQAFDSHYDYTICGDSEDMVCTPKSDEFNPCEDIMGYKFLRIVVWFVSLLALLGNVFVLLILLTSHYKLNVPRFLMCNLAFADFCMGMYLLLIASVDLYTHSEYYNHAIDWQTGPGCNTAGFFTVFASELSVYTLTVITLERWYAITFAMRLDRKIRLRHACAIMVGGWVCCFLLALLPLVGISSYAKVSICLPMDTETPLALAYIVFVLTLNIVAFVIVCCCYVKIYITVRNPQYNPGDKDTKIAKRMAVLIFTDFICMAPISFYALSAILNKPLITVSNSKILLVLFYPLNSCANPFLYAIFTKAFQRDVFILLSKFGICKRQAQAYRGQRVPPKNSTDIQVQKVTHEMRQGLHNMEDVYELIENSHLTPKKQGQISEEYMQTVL

As for `Oc1ccc(-c2ccccc2)c(Cl)c1`, the Potency in [1] was 21.7 µM (active); in test [3] it was 27.3 µM (active). Besides, the Potency entry in test [2], in [4], in test [6], in [7], in test [9] and in test [10] was “inactive” each time. Also, the Potency entry in test [11], in test [12], in [13] and in [14] was “inactive” each time. For the same compound, the result in test [5] and in test [8] was inactive.

On to `CC1(C)C(=O)N(Br)C(=O)N1Br`, for which the Potency entry in test [1], in test [3], in [15], in test [4], in test [6] and in test [7] was “inactive” each time. The Potency entry in [9], in test [10], in test [16], in [11], in test [12] and in test [14] was “inactive” throughout. Also, in test [5], the result was inactive.

As for `COc1ccccc1C=O`, the Potency result in [1], in test [2], in test [3], in test [15], in [4] and in test [17] was “inactive” throughout. Moreover, the Potency entry in test [6], in [18], in test [9], in test [10], in [16] and in [11] was “inactive” throughout. Besides, the Potency entry in test [12] and in test [14] was “inactive” each time. For the same compound, the call in [5] and in test [8] was inactive.

Turning to `Cc1cc(Nc2ccc(O)cc2)ccc1N`, the Potency result in test [1], in test [4], in test [9], in [16] and in [12] was “inactive” each time. The Potency in [2] is 24.2 µM (active); in test [7], 30.5 µM (active); in test [14] it was 30.5 µM (active). For the same compound, the call in test [8] was inactive.

For the compound `CCCCCCCC/C=C\CCCCCCCC(=O)OCCOC(=O)CCCCCCC/C=C\CCCCCCCC`, the Potency result in test [1], in test [2], in [3], in test [4], in test [17] and in test [6] was “inactive” in each case. The Potency result in [7], in test [9], in test [10], in test [11], in test [12] and in test [14] was “inactive” each time.

Turning to `Cc1cc(=O)[nH]c(=O)[nH]1`, the Potency result in [1], in [2], in [3], in test [4], in test [17] and in test [6] was “inactive” in each case. The Potency entry in test [7], in test [18], in [9], in [10], in test [11] and in [12] was “inactive” throughout. Besides, the Potency entry in [19], in [13] and in [14] was “inactive” each time. Also, the compound was called inactive in [5] and in test [8].

For the compound `CCOC(OCC)C(=O)c1ccccc1`, the Potency entry in test [1], in test [3], in test [15], in test [4], in test [17] and in test [7] was “inactive” throughout. The Potency entry in test [18], in [9], in test [10], in [16], in test [11] and in test [12] was “inactive” each time. Moreover, the Potency result in [19], in [13] and in test [14] was “inactive” each time. In addition, the result in [8] was inactive.

In the case of `Cc1cccc(N(C)C)c1`, the Potency result in test [1], in test [2], in test [15], in [4], in [17] and in [6] was “inactive” in each case. The Potency result in test [7], in [18], in [9], in test [10], in [16] and in [11] was “inactive” throughout. The Potency entry in test [12] and in [14] was “inactive” in each case. The compound was called inactive in test [8].

Source of the values: PubChem BioAssay (Tox21).
